The source made the active and inactive calls. How the source made its calls: active means hit-call score of the fitted dose curve at least 0.9, where 1 is the maximum; inactive means score below 0.9.
Experiments:
[1] = ATG_CRE_CIS: Attagene CIS-FACTORIAL HepG2 Assay for human cAMP Responsive Element (CRE) binding protein 3 (AID 2282926); conditions: HepG2 CRE cis-reporter, Attagene multiplexed mRNA; actives raise or lower the signal
How it was run: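 Readout: fluorescently labelled reporter transcripts resolved by capillary electrophoresis after RT-PCR, taken 24 h post-dosing in transfected HepG2. Endogenous transcription factor activity drives each cis-element reporter; gain or loss of signal fitted relative to DMSO control.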

[2] = target: CCAAT/enhancer-binding protein beta (Homo sapiens) (UniProt P17676); assay: ATG_C_EBP_CIS: Attagene CIS-FACTORIAL HepG2 Assay for human CCAAT/Enhancer Binding Protein (C/EBP) beta (AID 2282927); conditions: HepG2 Attagene cis-factorial transcription factor reporter; actives raise or lower the signal
How it was run: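 HepG2 transiently transfected with multiplexed reporter units under cis-regulatory promoters reporting endogenous C/EBPb activity. After 24 h exposure, reporter mRNA assayed by RT-PCR, fluorescent labelling, HpaI digestion and capillary electrophoresis; bidirectional fitting versus DMSO.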

[3] = ATG_CMV_CIS: Attagene CIS-FACTORIAL HepG2 Assay for human CMV (Internal Marker) (AID 2282928); conditions: HepG2 CMV promoter reporter, transcription factor profiling; actives raise or lower the signal;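 further: endpoint acts as a background internal control marker rather than a target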
How it was run: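 Readout: fluorescent reporter cDNA fragments separated by capillary electrophoresis after RT-PCR and HpaI cut. Cells: HepG2 carrying transfected cis-promoter reporter constructs, dosed 24 h. Endpoint serves as background internal-marker control, fit bidirectionally versus DMSO.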

[4] = ATG_DR4_LXR_CIS: Attagene CIS-FACTORIAL HepG2 Assay for human Liver X Receptor (LXR), DR4 submotif (AID 2282929); conditions: HepG2 Attagene DR4 cis-reporter, mRNA transcription; actives raise or lower the signal
How it was run: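 Readout: reporter transcript fluorescence after RT-PCR and capillary electrophoresis, fitted bidirectionally against DMSO controls. Human HepG2 liver cells carried transiently transfected multiplexed reporter constructs; endogenous transcription factor activity measured 24 h post-dosing.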

[5] = target: Aryl hydrocarbon receptor (Homo sapiens) (UniProt P35869); assay: ATG_Ahr_CIS: Attagene CIS-FACTORIAL HepG2 Assay for human Aryl Hydrocarbon Receptor (Ahr) (AID 2282930); conditions: HepG2 AhR cis-factorial reporter transcription; actives raise or lower the signal
How it was run: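 HepG2 cells transiently transfected with cis-element-driven multiplexed reporter units; endogenous AhR activity read as reporter mRNA 24 h after dosing, via RT-PCR, 6-FAM labelling, HpaI digestion and capillary electrophoresis. Bidirectional fit relative to DMSO.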

[6] = ATG_AP_1_CIS: Attagene CIS-FACTORIAL HepG2 Assay for human Activator Protein 1 (AP-1) (AID 2282931); conditions: HepG2 Attagene cis-factorial AP-1 reporter mRNA; actives raise or lower the signal
How it was run: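 Reporter transcripts were measured 24 h after dosing by RT-PCR and capillary electrophoresis of fluorescent fragments. Cells: HepG2 carrying transfected cis-regulated reporter constructs reading endogenous factor activity. Gain or loss fitted against DMSO.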

[7] = ATG_AP_2_CIS: Attagene CIS-FACTORIAL HepG2 Assay for human Activator Protein 2 (AP-2) (AID 2282932); conditions: HepG2 AP-2 cis-reporter, Attagene transcription factor profiling; actives raise or lower the signal
How it was run: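 Read-out: fluorescent reporter mRNA via RT-PCR and capillary electrophoresis, 24 h post-dose in transiently transfected HepG2. Endogenous factors drive cis-promoter reporters; gain or loss of signal fitted bidirectionally against DMSO.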

[8] = ATG_BRE_CIS: Attagene CIS-FACTORIAL HepG2 Assay for human Bone Morphogenetic Protein (BMP) Response Element (BRE) (AID 2282933); conditions: HepG2 BMP response element reporter, Attagene transcription factor profiling; actives raise or lower the signal
How it was run: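 HepG2 cells transiently transfected with multiplexed cis-element reporter units were dosed with chemical for 24 h. Reporter mRNA was measured by RT-PCR with fluorescent labelling, HpaI digestion and capillary electrophoresis; bidirectional fitting relative to DMSO.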

[9] = target: Transcription factor E2F1 (Homo sapiens) (UniProt Q01094); assay: ATG_E2F_CIS: Attagene CIS-FACTORIAL HepG2 Assay for human E2F Transcription Factor 1 (AID 2282935); conditions: HepG2 Attagene cis-reporter, E2F reporter RNA transcripts; actives raise or lower the signal
How it was run: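 Transient MRTU transfection of HepG2; 24 h compound exposure; RNA → oligo(dT) RT → PCR → FAM label → HpaI cut → CE fluorescence. Gain/loss of signal fit against DMSO.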

[10] = ATG_E_Box_CIS: Attagene CIS-FACTORIAL HepG2 Assay for human Enhancer Box (E-box) (AID 2282936); conditions: HepG2 E-box cis-reporter transcription, actives raise or lower the signal
How it was run: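 Transiently transfected HepG2, endogenous TF-driven reporters, 24 h dosing. Readout: RT-PCR plus capillary electrophoresis of fluorescent reporter fragments. Gain or loss of signal fitted bidirectionally against DMSO baseline.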

[11] = ATG_M_61_CIS: Attagene CIS-FACTORIAL HepG2 Assay for M61 Transcription Factor (Internal Marker) (AID 2282937); conditions: HepG2 Attagene CIS-FACTORIAL M61 internal marker reporter; actives raise or lower the signal
How it was run: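 Readout: fluorescent reporter mRNA fragments resolved by capillary electrophoresis after RT-PCR. Transiently transfected human HepG2 cells carried MRTU constructs reporting endogenous TF activity; 24 h chemical exposure; gain or loss of signal fitted relative to DMSO.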

[12] = ATG_EGR_CIS: Attagene CIS-FACTORIAL HepG2 Assay for human Early Growth Response 1 (EGR1) (AID 2282938); conditions: HepG2 Attagene CIS-FACTORIAL EGR reporter mRNA; actives raise or lower the signal
How it was run: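 Read-out: fluorescent reporter-mRNA fragments resolved by capillary electrophoresis after RT-PCR, 24 h post-dose in transiently transfected HepG2. Endogenous transcription-factor activity reported via cis-element-regulated reporter units; gain or loss fitted relative to DMSO.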

[13] = ATG_M_19_CIS: Attagene CIS-FACTORIAL HepG2 Assay for M19 Transcription Factor (Internal Marker) (AID 2282939); conditions: HepG2 Attagene CIS-FACTORIAL M19 internal marker reporter; actives raise or lower the signal
How it was run: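 HepG2 cells transiently transfected with cis-regulated multiple reporter transcription units were dosed for 24 h; reporter mRNA was quantified by RT-PCR, 6-FAM primer-extension labelling, HpaI digestion and capillary electrophoresis, with bidirectional fitting against DMSO baseline.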

[14] = ATG_Ets_CIS: Attagene CIS-FACTORIAL HepG2 Assay for human Erythroblast Transformation Specific (ETS) (AID 2282941); conditions: HepG2 ETS cis-reporter transcription, actives raise or lower the signal
How it was run: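 RT-PCR/capillary electrophoresis fluorescence read-out of reporter mRNA; HepG2 transient multi-reporter transfection; 24 h compound exposure; gain or loss of signal fitted bidirectionally relative to DMSO.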

[15] = target: Hepatocyte nuclear factor 3-beta (Homo sapiens) (UniProt Q9Y261); assay: ATG_FoxA2_CIS: Attagene CIS-FACTORIAL HepG2 Assay for human Forkhead box A2 (FOXA2) (AID 2282942); conditions: HepG2 cis-reporter transcription factor activity, 24 h; actives raise or lower the signal
How it was run: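 Readout: fluorescent reporter transcripts resolved by capillary electrophoresis after RT-PCR. Transiently transfected HepG2, 24 h compound exposure, endogenous TF activity at cis promoter elements. Gain or loss of signal fitted relative to DMSO.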

[16] = ATG_FoxO_CIS: Attagene CIS-FACTORIAL HepG2 Assay for human Forkhead box O (FoxO) (AID 2282943); conditions: HepG2 Attagene cis-reporter, FoxO element, mRNA; actives raise or lower the signal
How it was run: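 HepG2 cells transiently transfected with cis-element-driven reporter units report endogenous FoxO activity. After 24 h chemical exposure, reporter mRNA quantified by RT-PCR, fluorescent labeling, HpaI digestion and capillary electrophoresis; bidirectional fit versus DMSO.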

[17] = ATG_GATA_CIS: Attagene CIS-FACTORIAL HepG2 Assay for human GATA Binding Protein (AID 2282944); conditions: HepG2 GATA cis-element reporter, Attagene multiplex mRNA; actives raise or lower the signal
How it was run: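 HepG2 cells transiently transfected with multiplexed cis-element reporter units reflecting endogenous transcription factor activity; reporter mRNA measured after 24 h dosing by RT-PCR, 6-FAM labeling, HpaI digestion and capillary electrophoresis. Bidirectional fitting versus DMSO baseline.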

[18] = ATG_GLI_CIS: Attagene CIS-FACTORIAL HepG2 Assay for human Zinc Finger Protein GLI1 (AID 2282945); conditions: HepG2, Attagene cis-factorial reporter mRNA, GLI element; actives raise or lower the signal
How it was run: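 Transiently transfected HepG2 cells report endogenous transcription factor activity via cis-element-driven reporter units. After 24 h compound exposure, reporter mRNA was measured by RT-PCR with capillary electrophoresis; bidirectional fitting against DMSO baseline.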

[19] = ATG_ERE_CIS: Attagene CIS-FACTORIAL HepG2 Assay for Estrogen Response Element (ERE) (AID 2282940); conditions: HepG2 ERE cis-reporter, Attagene RNA transcript; actives raise or lower the signal
How it was run: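 HepG2 cells transiently transfected with cis-promoter-driven multiplexed reporter transcription units report endogenous TF activity. After 24 h compound exposure, reporter mRNA is quantified by RT-PCR with capillary electrophoresis fluorescence; bidirectional fitting versus DMSO baseline.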

Measured: AC50

Hepatocyte nuclear factor 3-beta (Homo sapiens), sequence (Q9Y261 whole entry, looked up): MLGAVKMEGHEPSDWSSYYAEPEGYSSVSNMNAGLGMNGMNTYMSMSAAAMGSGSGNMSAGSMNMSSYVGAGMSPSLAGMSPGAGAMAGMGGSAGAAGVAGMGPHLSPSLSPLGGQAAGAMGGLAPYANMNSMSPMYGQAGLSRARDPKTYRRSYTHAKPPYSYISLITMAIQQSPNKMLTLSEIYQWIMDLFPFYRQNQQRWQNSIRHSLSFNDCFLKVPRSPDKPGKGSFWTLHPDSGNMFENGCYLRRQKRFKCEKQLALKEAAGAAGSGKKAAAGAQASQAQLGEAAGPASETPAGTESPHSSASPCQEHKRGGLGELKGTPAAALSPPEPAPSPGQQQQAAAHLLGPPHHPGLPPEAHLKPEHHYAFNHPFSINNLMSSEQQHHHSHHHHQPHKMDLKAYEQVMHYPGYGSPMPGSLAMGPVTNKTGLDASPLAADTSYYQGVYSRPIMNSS
Transcription factor E2F1 (Homo sapiens), sequence (Q01094 whole entry, looked up): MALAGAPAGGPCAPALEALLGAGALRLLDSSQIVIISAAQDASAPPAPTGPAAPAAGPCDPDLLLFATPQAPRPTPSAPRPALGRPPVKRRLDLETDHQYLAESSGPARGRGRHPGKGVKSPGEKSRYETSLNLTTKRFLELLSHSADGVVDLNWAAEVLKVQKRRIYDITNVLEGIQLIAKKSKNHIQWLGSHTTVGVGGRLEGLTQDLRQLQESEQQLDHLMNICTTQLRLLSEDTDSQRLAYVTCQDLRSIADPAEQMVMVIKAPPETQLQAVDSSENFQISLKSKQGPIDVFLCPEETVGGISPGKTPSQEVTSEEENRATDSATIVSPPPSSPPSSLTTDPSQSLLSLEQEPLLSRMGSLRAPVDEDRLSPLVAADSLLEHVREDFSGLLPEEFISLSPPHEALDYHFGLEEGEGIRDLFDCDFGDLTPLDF
CCAAT/enhancer-binding protein beta (Homo sapiens), sequence (P17676 whole entry, looked up): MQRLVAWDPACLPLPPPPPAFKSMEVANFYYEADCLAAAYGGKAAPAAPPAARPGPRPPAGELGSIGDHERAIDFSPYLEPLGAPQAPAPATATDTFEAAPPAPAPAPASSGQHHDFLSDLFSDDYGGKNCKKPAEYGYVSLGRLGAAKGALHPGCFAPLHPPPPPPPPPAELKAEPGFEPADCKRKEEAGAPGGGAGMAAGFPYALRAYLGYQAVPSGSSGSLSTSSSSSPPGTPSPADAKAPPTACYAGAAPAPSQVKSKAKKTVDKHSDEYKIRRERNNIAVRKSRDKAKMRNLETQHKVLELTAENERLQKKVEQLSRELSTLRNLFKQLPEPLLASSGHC
Aryl hydrocarbon receptor (Homo sapiens), sequence (P35869 whole entry, looked up): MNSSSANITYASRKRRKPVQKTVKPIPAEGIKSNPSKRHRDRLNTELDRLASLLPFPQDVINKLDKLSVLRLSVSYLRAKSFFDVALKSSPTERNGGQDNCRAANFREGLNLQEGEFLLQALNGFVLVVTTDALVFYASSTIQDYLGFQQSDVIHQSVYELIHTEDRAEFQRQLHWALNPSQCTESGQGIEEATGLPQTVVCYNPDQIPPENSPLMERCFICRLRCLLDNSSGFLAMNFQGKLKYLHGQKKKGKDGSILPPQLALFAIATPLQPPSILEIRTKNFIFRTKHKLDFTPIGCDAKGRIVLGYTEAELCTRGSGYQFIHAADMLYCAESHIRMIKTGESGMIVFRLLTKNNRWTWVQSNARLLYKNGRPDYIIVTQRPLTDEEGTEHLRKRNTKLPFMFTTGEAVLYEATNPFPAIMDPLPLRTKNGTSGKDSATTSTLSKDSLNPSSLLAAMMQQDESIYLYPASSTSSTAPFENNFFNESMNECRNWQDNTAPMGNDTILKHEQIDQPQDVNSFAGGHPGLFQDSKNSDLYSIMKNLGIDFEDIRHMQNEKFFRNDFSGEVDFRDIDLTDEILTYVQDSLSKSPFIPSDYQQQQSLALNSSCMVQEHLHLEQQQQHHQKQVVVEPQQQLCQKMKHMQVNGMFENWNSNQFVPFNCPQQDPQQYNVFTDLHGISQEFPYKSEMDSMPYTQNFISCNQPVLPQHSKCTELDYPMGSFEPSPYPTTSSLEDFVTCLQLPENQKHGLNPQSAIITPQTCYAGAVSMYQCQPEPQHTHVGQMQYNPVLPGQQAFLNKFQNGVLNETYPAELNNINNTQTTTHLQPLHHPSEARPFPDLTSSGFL

c1ccc2[nH]ccc2c1
active: [5] 14.6 µM
inactive: [1] | [2] | [3] | [4] | [6] | [7] | [8] | [9] | [10] | [11] | [12] | [13] | [14] | [15] | [16] | [17] | [18]

FC1(F)C(F)(F)C(F)(F)C2(F)C(F)(C1(F)F)C(F)(F)C(F)(F)C1(F)C(F)(F)C(F)(F)C(F)(F)C(F)(F)C12F (stereo not drawn)
inactive: [1] | [2] | [3] | [4] | [5] | [6] | [7] | [8] | [9] | [10] | [11] | [12] | [13] | [14] | [15] | [16] | [17] | [18]

COC(=O)Cc1cccc2ccccc12
inactive: [1] | [2] | [3] | [4] | [5] | [6] | [7] | [8] | [9] | [10] | [11] | [12] | [13] | [19] | [15] | [16] | [17]

C=C(C)C(=O)OCCOC(=O)CC(C)=O
inactive: [1] | [2] | [3] | [4] | [5] | [6] | [7] | [8] | [9] | [10] | [11] | [12] | [13] | [14] | [15] | [16] | [17] | [18]

COc1cc(C(C)(C)C)c(O)c(C(C)(C)C)c1
inactive: [1] | [2] | [3] | [4] | [5] | [6] | [7] | [8] | [9] | [10] | [11] | [12] | [13] | [14] | [16] | [17] | [18]

COCCOCCOCCOCCOCCO
inactive: [1] | [2] | [3] | [4] | [5] | [6] | [7] | [8] | [9] | [10] | [11] | [12] | [13] | [14] | [15] | [16] | [17]

CCCC1CCC(=O)O1 (stereo not drawn)
inactive: [1] | [2] | [3] | [4] | [6] | [7] | [8] | [9] | [10] | [11] | [12] | [13] | [14] | [15] | [16] | [17] | [18]
active: [5] 10.2 µM

OC1OC[C@@H](O)[C@H](O)[C@H]1O (stereo partly drawn)
inactive: [1] | [2] | [3] | [4] | [5] | [6] | [7] | [8] | [9] | [10] | [11] | [12] | [13] | [14] | [15] | [16] | [17] | [18]

C=CC(=O)NCOCC(C)C
inactive: [1] | [2] | [3] | [4] | [5] | [6] | [7] | [8] | [9] | [10] | [11] | [12] | [13] | [14] | [15] | [17] | [18]

Nc1ccc(S(N)(=O)=O)cc1
inactive: [1] | [2] | [3] | [4] | [5] | [6] | [7] | [8] | [10] | [11] | [12] | [13] | [14] | [15] | [16] | [17] | [18]

O=C(COc1ccc(Cl)cc1)N1CCN(Cc2ccc3c(c2)OCO3)CC1
active: [3] 24.9 µM | [8] 93.6 µM
inactive: [1] | [2] | [4] | [5] | [6] | [7] | [10] | [11] | [13] | [19] | [15] | [16] | [17] | [18]

COc1cccc(OC)c1
inactive: [1] | [2] | [3] | [4] | [5] | [6] | [7] | [8] | [9] | [10] | [11] | [13] | [14] | [15] | [16] | [17] | [18]

CC(=O)OCc1ccc2c(c1)OCO2
inactive: [1] | [2] | [3] | [4] | [5] | [6] | [7] | [8] | [9] | [10] | [11] | [13] | [14] | [15] | [16] | [18]

CCCCC(CC)COCCC#N (stereo not drawn)
inactive: [1] | [2] | [3] | [4] | [5] | [6] | [7] | [8] | [10] | [11] | [12] | [13] | [14] | [15] | [16] | [18]

Cc1ccc2sc3cccc(C)c3c2c1
inactive: [1] | [2] | [3] | [4] | [5] | [6] | [7] | [8] | [9] | [10] | [11] | [13] | [19] | [14] | [15] | [16] | [17] | [18]

— PubChem BioAssay (EPA / NIEHS)
